From PubChem BioAssay AID720536 (National Center for Advancing Translational Sciences (NCATS), 2013)
Out of some 1,600 compounds screened, about 650 (41%) were called active. Not shown: some 39% with an inconclusive outcome. Calls come from the whole dose curve; as a rule, active = well fitted inhibition curve with a large enough effect; inconclusive = small, poorly fitted or top-dose-only effect; inactive = no such curve, though single readings can be large or run the other way. So high a share suggests a set chosen from earlier hits. Many of the other results were omitted from the sample, so actives are more common in it than they were.

Assay: qHTS for Inhibitors of TGF-b: CCL64 Cells Orthogonal Assay for Cherry Picks; note: nearly all actives have a fitted effect of over 65% in size
Details: CCL64 CAGA-GFP reporter, TGF-b stimulated, GFP fluorescence, 18 h; series mostly up to 46.1 µM; activity, negative = inhibition: at the top concentration
Source text: TGF-b is a main component in the TGF-b signaling pathway which plays diverse roles in cellular and development pathways. TGF-b is the mediated by the transcription factors Smads. Although the Smad-dependent pathway is the primary canonical TGF-b signaling node, TGF-b1 can also activate alternative signaling pathways, including those involving MAPK (ERK, JNK and p38). This interaction may mediate or enhance Smad-dependent responses, or can exert Smad-independent effects. The complexity of this signaling cascade allows the TGF-b superfamily to perform unique, overlapping or redundant functions. We believe that targeting the TGF-beta pathway at the Smad-transcription factor level may eliminate the consequences of disrupting the entire pathway and offer specificity without affecting other signaling pathways. Smad3 is the primary transducer of TGF-b's signals and Smad3 regulates many functions attributed to TGF-b signaling. We hypothesize that Smad3 inhibitors will selectively eliminate Smad3-specific TGF-beta signals without undesired off-target effects. We aim to identify Smad3-small molecule antagonists using a quantitative high throughput screening (qHTS) approach. A high-throughput assay was developed to screen the NIH Molecular Libraries Small Molecule Repository (MLSMR). This is a cell based assay, where TGF-b is tagged with GFP. This orthogonal assay was run using CCL64 cells (as opposed to HepG2); activity was desired in this assay as this indicated the hits identified from the screen are not a cell-based artifact. MH087449NIH Chemical Genomics Center [NCGC] NIH Molecular Libraries Probe Centers Network [MLPCN] MLPCN Grant: MH087449 Assay Submitter (PI): Sushil Rane, National Institute of Diabetes and Kidney Diseases
Suspensions of trypsinized CCL64 CAGA-GFP cells were dispensed into white, tissue culture-treated, solid 1536-well plates at 5uL/well (1000 cells/well final concentration) in DMEM medium supplemented with 1% FBS. Plates were incubated at 37 degrees C for 2 hours, after which 23 nL of compounds or DMSO were delivered to each well using a pin tool. One uL of recombinant TGF-beta in DMEM (1% FBS) was then dispensed (500 pg/mL final concentration), and plates were incubated at 37 degrees C for 18 hours. The plates were measured on an Acumen eX3 Explorer plate reader for GFP fluorescence (ex488/em500-530). GFP values were calculated by determining the mean GFP fluorescence of individual cells, and compiling these values for each well to determine a total well GFP signal. The %Activity was determined from the corrected fluorescence values. A titration of the known TGF-B inhibitor SB431542 was included to monitor plate performance, while unstimulated […] (-TGF-B) control wells were used to normalize %Activity of identified inhibitors; unstimulated wells corresponded to 100%Activity (full inhibition), while stimulated cell controls (+DMSO) were used to normalize 0%Activity (no inhibition). Concentration-response curves were fitted to the signals arising from the resulting fluorescence. The concentration-effect curves were then classified based on curve quality (r2), response magnitude and degree of measured activity, and compounds were subsequently categorized based on their curve class.
Potency is the fitted concentration of half-maximal effect.

SMILES | Potency | activity, negative = inhibition
CCCOc1ccc(F)cc1-c1cc(C(=O)Nc2ccc(F)c(Cl)c2)[nH]n1 | 25.9 µM (active) | –
CN(C)c1nc(N)nc(CSc2nnnn2-c2cccc3ccccc23)n1 | – | 7.15% (inactive)
CC(=NNC(=S)N1CCCCCC1)c1ccccn1 | 4.11 µM (active) | –
Fc1cc(F)c2nc(Nc3nc4c(F)cccc4s3)sc2c1 | – | -1.33% (inactive)
O=C(NC1=CC(=O)c2ccccc2C1=O)c1ccccc1 | 3.66 µM (active) | –
Cc1cccc2sc(N(CCCN(C)C)C(=O)CCS(=O)(=O)c3ccccc3)nc12 | 3.26 µM (active) | –
CC(=O)c1ccc(-c2cnc3c(NC=O)cc(-c4cccc(NS(C)(=O)=O)c4)cn23)cc1 | 5.17 µM (active) | –
Cn1c(=O)n(C)c2cc(S(=O)(=O)N3CCCc4ccccc43)ccc21 | – | 1.1% (inactive)
Cc1cccc(CS(=O)(=O)c2ncc(Cl)c(C(=O)Nc3ccc(F)cc3)n2)c1 | 4.61 µM (active) | –
COc1cc(NC(=O)COC(=O)c2ccc([N+](=O)[O-])s2)cc(OC)c1OC | – | -10.9% (inactive)
COC(=O)COc1cccc2c(=O)n(CC(=O)NCc3ccccc3)ccc12 | – | -25.2% (inactive)
Clc1ccc(Nc2nc(-c3cccs3)cs2)nc1 | 29.1 µM (active) | –
Cc1ccc(C)c(S(=O)(=O)N2CCN(CC(=O)Nc3ccc([N+](=O)[O-])cc3)CC2)c1 | – | -18.2% (inactive)
COc1cc(NC(=O)c2ccccc2NS(=O)(=O)c2ccc(Cl)s2)cc(OC)c1 | 4.61 µM (active) | –
COc1ccc2nc(N3CCN(C(=O)c4ccc([N+](=O)[O-])o4)CC3)sc2c1 | – | -29.7% (inactive)
O=C(Nc1ccc(C2CC2(Cl)Cl)cc1)c1cccc([N+](=O)[O-])c1 (centres undefined) | 14.6 µM (active) | –
Cc1ccc(S(=O)(=O)Nc2ccc3c(c2)C(=O)N([C@H](C)CO)C[C@@H](C)[C@@H](CN(C)C(=O)Nc2cccc4ccccc24)O3)cc1 | – | 9.21% (inactive)
COc1ccc(CNC(=O)C[C@H]2C[C@H](C(=O)N3CCOCC3)[C@@]3(CCC4CCCC4)c4[nH]c5ccc(Cl)cc5c4CCN3C2=O)cc1OC | 5.17 µM (active) | –
OCCCNc1nccc(-c2cc(Nc3cccc(Cl)c3)ncn2)n1 | 1.3 µM (active) | –
Cc1cc(C)cc(N(CC(=O)N2CC=C(c3ccccc3)CC2)S(=O)(=O)c2c(C)noc2C)c1 | 10.3 µM (active) | –
CCOC(=O)C1=C(N)N(c2ccc(C)cc2)C2=C(C(=O)CCC2)C1c1cccs1 (centres undefined) | 23.1 µM (active) | –
Cc1ccc(-c2nc3ccc(Br)cn3c2Cc2ccccc2C(F)(F)F)cc1 | – | 2.1% (inactive)

SMILES | Potency | activity, negative = inhibition
CCCc1cc(-c2n[nH]c(=S)n2CC)c2ccccc2n1 | – | -6.24% (inactive)
Cc1nc(/N=C(\N)NC(=O)NC2CCCCC2)nc2ccccc12 | 20.6 µM (active) | –
O=C(/C(=C/c1cccc(Cl)c1)c1nc2ccccc2[nH]1)c1ccccc1 | 4.61 µM (active) | –
COc1cccc(CNc2nc(NCc3ccccc3OC)nc3ccsc23)c1 | 18.4 µM (active) | –
COc1cccc2sc(N(CCCN(C)C)C(=O)CCS(=O)(=O)c3ccccc3)nc12 | 2.91 µM (active) | –
OCC1OC(n2cnc3c(N4CCCC4)ncnc32)C(O)C1O (centres undefined) | – | 1.41% (inactive)
COc1c(C(C)C)oc2cc3oc(=O)ccc3cc12 | – | 2.12% (inactive)
CCCOc1ccccc1C1CC(=O)Nc2cc3c(cc21)OCO3 (centres undefined) | 13 µM (active) | –
CC1CCc2c(nc3ncnn3c2Nc2ccc(OC(F)(F)F)cc2)C1 (centres undefined) | – | 22.3% (inactive)
CN(C)CCNC(=O)c1ccc(Cl)c2cc3ccccc3nc12 | 4.61 µM (active) | –
O=C(Nc1ccc(Br)cn1)c1ccc([N+](=O)[O-])o1 | 13 µM (active) | –
O=[N+]([O-])c1ccccc1S(=O)(=O)Nc1cccc2cccnc12 | 8.2 µM (active) | –
COc1cc(/C=C2\Oc3ccc(C#Cc4ccc(O)cc4)cc3C2=O)cc(OC)c1 | 5.17 µM (active) | –
COc1cc(NC(=O)c2[nH]cnc2C(N)=O)cc(C(=O)Nc2cccc(C(F)(F)F)c2)c1 | 9.2 µM (active) | –
Cc1cccc(NC(=O)c2nc(S(=O)(=O)Cc3ccccc3)ncc2Cl)c1 | 2.59 µM (active) | –
c1ccc2cc3c(NCCN4CCOCC4)ccnc3cc2c1 | 13 µM (active) | –
O=C(CCC(=O)N1CCN(S(=O)(=O)c2ccc(Cl)cc2)CC1)NCc1cccc(C(F)(F)F)c1 | – | -42.6% (inactive)
COc1ccc(CC(=O)Nc2ccccc2NC(=O)c2ccco2)cc1OC | – | -5.76% (inactive)
Clc1ccc2c(c1)C1=C(C(c3ccncc3)O2)C(c2ccc(Br)cc2)n2ncnc2N1 (centres undefined) | 10.3 µM (active) | –
COc1ccc(-c2csc(NC3OC(=O)c4ccccc43)n2)cc1 (centres undefined) | 11.6 µM (active) | –
COc1ccc(-c2onc(C)c2-c2ccc3c(c2)OCCO3)c(O)c1 | 14.6 µM (active) | –
Cc1ccc(CN2CC(N3CCC(Cc4ccccc4)CC3)CS2(=O)=O)cc1 (centres undefined) | – | -13.3% (inactive)
